# Inconclusive results are not listed. A number with no mark means an inactive call. The source made the active and inactive calls. Calls come from the whole dose curve; as a rule, active = well fitted curve in the direction sought with a large enough effect; inconclusive = small, poorly fitted or top-dose-only effect, or another doubt; inactive = no such curve, though single readings can be large; an effect the other way counts as inactive or inconclusive.
# Tests used:
# [1] = Quantitative High-Throughput drug screen in 47 multiple myeloma cell lines against the NCATS MIPE library collection: KMS12PE_JCRB cell viability assay (AID 1918972); note: nearly all actives have a fitted effect of over 30% in size
# In short: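 Myeloma cells (500 per well) were exposed to MIPE 4.0 compounds by pin transfer and incubated 48 hours at 37C, 5% CO2. Viability was read as ATP by CellTiter-Glo luminescence, normalised to DMSO (100%) and media-only (0%) wells.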
# [2] = Quantitative High-Throughput drug screen in 47 multiple myeloma cell lines against the NCATS MIPE library collection: KMS21BM_JCRB cell viability assay (AID 1918974); conditions: ATP luminescence, 48 h; viability: at 45.8 µM (top of the series)
# In short: (§1)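 Inhibition of cell viability is measured here. Each line was plated at 500 cells per well, treated with MIPE 4.0 drugs, kept 48 hours at 37C, then assayed for ATP content by CellTiter-Glo luminescence.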
# [3] = Quantitative High-Throughput drug screen in 47 multiple myeloma cell lines against the NCATS MIPE library collection: KMS26_JCRB cell viability assay (AID 1918975); note: nearly all actives have a fitted effect of over 45% in size
# In short: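 We plated 500 myeloma cells per well, pinned in MIPE 4.0 compounds, and incubated for 48 hours at 37C. ATP was then quantified with CellTiter-Glo, with DMSO and media-only wells defining 100% and 0%.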
# [4] = Quantitative High-Throughput drug screen in 47 multiple myeloma cell lines against the NCATS MIPE library collection: MMM1_PLB cell viability assay (AID 1918976); note: nearly all actives have a fitted effect of over 35% in size
# In short: (§2)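 Myeloma cells (500/well) treated with MIPE 4.0 compounds for 48 h at 37 °C, 5% CO2. Viability read as ATP via CellTiter-Glo luminescence after 5 min at RT; DMSO-only wells = 100%, media-only = 0% viability.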
# [5] = Quantitative High-Throughput drug screen in 47 multiple myeloma cell lines against the NCATS MIPE library collection: MOLP8_DSMZ cell viability assay (AID 1918977); note: nearly all actives have a fitted effect of over 45% in size
# In short: as §2
# [6] = Quantitative High-Throughput drug screen in 47 multiple myeloma cell lines against the NCATS MIPE library collection: NCIH929_DSMZ cell viability assay (AID 1918978); note: nearly all actives have a fitted effect of over 35% in size
# In short: as §2
# [7] = Quantitative High-Throughput drug screen in 47 multiple myeloma cell lines against the NCATS MIPE library collection: MM1R_ATCC cell viability assay (AID 1918981); note: nearly all actives have a fitted effect of over 35% in size
# In short: as §2
# [8] = Quantitative High-Throughput drug screen in 47 multiple myeloma cell lines against the NCATS MIPE library collection: LP1_DSMZ cell viability assay (AID 1918982); note: nearly all actives have a fitted effect of over 35% in size
# In short: as §2
# [9] = Quantitative High-Throughput drug screen in 47 multiple myeloma cell lines against the NCATS MIPE library collection: KMS28PE_JCRB cell viability assay (AID 1918983); note: nearly all actives have a fitted effect of over 35% in size
# In short: as §2
# [10] = Quantitative High-Throughput drug screen in 47 multiple myeloma cell lines against the NCATS MIPE library collection: L363_DSMZ cell viability assay (AID 1918984); conditions: L363 myeloma viability, CellTiter-Glo ATP luminescence, 48 h; viability (% of control): at 45.8 µM (top of the series); note: nearly all actives have a fitted effect of over 40% in size
# In short: as §2
# [11] = Quantitative High-Throughput drug screen in 47 multiple myeloma cell lines against the NCATS MIPE library collection: OCIMY7_PLB cell viability assay (AID 1918987); conditions: OCI-MY7 myeloma viability, CellTiter-Glo ATP, 48 h; viability (% of DMSO): at 45.8 µM (top of the series); note: nearly all actives have a fitted effect of over 65% in size
# In short: as §2
# [12] = Quantitative High-Throughput drug screen in 47 multiple myeloma cell lines against the NCATS MIPE library collection: OCIMY5_PLB cell viability assay (AID 1918988); note: nearly all actives have a fitted effect of over 65% in size
# In short: as §2
# [13] = Quantitative High-Throughput drug screen in 47 multiple myeloma cell lines against the NCATS MIPE library collection: OPM1_PLB cell viability assay (AID 1918989); note: nearly all actives have a fitted effect of over 40% in size
# In short: as §2
# [14] = Quantitative High-Throughput drug screen in 47 multiple myeloma cell lines against the NCATS MIPE library collection: SKMM1_PLB cell viability assay (AID 1919863); conditions: SKMM1 myeloma viability, CellTiter-Glo ATP, 48 h; viability: stronger effect = lower value; note: nearly all actives have a fitted effect of over 35% in size
# In short: as §2
# [15] = Quantitative High-Throughput drug screen in 47 multiple myeloma cell lines against the NCATS MIPE library collection: U266_ATCC cell viability assay (AID 1919864); note: nearly all actives have a fitted effect of over 35% in size
# In short: as §2
# [16] = Quantitative High-Throughput drug screen in 47 multiple myeloma cell lines against the NCATS MIPE library collection: XG6_PLB cell viability assay (AID 1919865); note: nearly all actives have a fitted effect of over 40% in size
# In short: as §2
# [17] = Quantitative High-Throughput drug screen in 47 multiple myeloma cell lines against the NCATS MIPE library collection: KMS20_JCRB cell viability assay (AID 1918973); note: nearly all actives have a fitted effect of over 45% in size
# In short: as §1
# [18] = Quantitative High-Throughput drug screen in 47 multiple myeloma cell lines against the NCATS MIPE library collection: OCIMY1_PLB cell viability assay (AID 1918979); note: nearly all actives have a fitted effect of over 35% in size
# In short: as §2
# [19] = Quantitative High-Throughput drug screen in 47 multiple myeloma cell lines against the NCATS MIPE library collection: MM1S_ATCC cell viability assay (AID 1918980); note: nearly all actives have a fitted effect of over 45% in size
# In short: as §2
# [20] = Quantitative High-Throughput drug screen in 47 multiple myeloma cell lines against the NCATS MIPE library collection: KMS34_JCRB cell viability assay (AID 1918985); note: nearly all actives have a fitted effect of over 40% in size
# In short: as §2
# Potency is the fitted concentration of half-maximal effect.
compound,measurement,setting,value
CN1CCN(c2cccc(Nc3nc4c(-c5ccc(S(C)(=O)=O)cc5)cccn4n3)c2)CC1,Potency,[1],0.833 µM (active)
same,Potency,[2],3.32 µM (active)
same,Potency,[3],20.9 µM (active)
same,Potency,[4],16.6 µM (active)
same,Potency,[5],9.35 µM (active)
same,Potency,[6],2.64 µM (active)
same,Potency,[7],16.6 µM (active)
same,Potency,[8],14.8 µM (active)
same,Potency,[9],16.6 µM (active)
same,Potency,[10],3.32 µM (active)
same,Potency,[11],0.743 µM (active)
same,Potency,[12],4.69 µM (active)
same,Potency,[13],2.35 µM (active)
same,Potency,[14],18.7 µM (active)
same,Potency,[15],3.32 µM (active)
same,Potency,[16],0.833 µM (active)
C=CC[N+]1([C@H]2C[C@H]3[C@@H]4CC[C@H]5C[C@H](O)[C@@H](N6CCOCC6)C[C@]5(C)[C@@H]4CC[C@]3(C)[C@H]2OC(C)=O)CCCC1,Potency,[1],inactive
same,Potency,[17],inactive
same,Potency,[18],inactive
same,Potency,[19],18.7 µM (active)
same,Potency,[7],inactive
same,Potency,[11],inactive
same,Potency,[13],inactive
same,Potency,[15],inactive
same,Potency,[16],inactive
COc1cc2nc(-c3cc(F)ccc3O)nc(N[C@@H]3CNC[C@@H]3C(C)(C)O)c2cc1OC,Potency,[1],8.33 µM (active)
same,Potency,[2],0.935 µM (active)
same,Potency,[3],18.7 µM (active)
same,Potency,[5],5.9 µM (active)
same,Potency,[6],7.43 µM (active)
same,Potency,[19],18.7 µM (active)
same,Potency,[8],9.35 µM (active)
same,Potency,[9],20.9 µM (active)
same,Potency,[10],1.87 µM (active)
same,Potency,[20],16.6 µM (active)
same,Potency,[11],2.64 µM (active)
same,Potency,[12],13.2 µM (active)
same,Potency,[13],3.72 µM (active)
same,Potency,[15],20.9 µM (active)
same,Potency,[16],0.935 µM (active)
Nc1ncnc2c1ncn2[C@@H]1O[C@H](CO)[C@@H](O)[C@@H]1O,Potency,[1],1.66 µM (active)
same,Potency,[2],0.209 µM (active)
same,Potency,[3],16.6 µM (active)
same,Potency,[18],inactive
same,Potency,[19],0.743 µM (active)
same,Potency,[7],20.9 µM (active)
same,Potency,[10],1.05 µM (active)
same,Potency,[20],18.7 µM (active)
same,viability (% of DMSO),[11],126% (active)
same,Potency,[12],16.6 µM (active)
same,Potency,[13],20.9 µM (active)
same,viability,[14],106%
same,Potency,[15],7.43 µM (active)
same,Potency,[16],2.64 µM (active)
COc1ccc(C=CC(=O)Nc2ccccc2C(=O)O)cc1OC,Potency,[1],inactive
same,Potency,[17],11.8 µM (active)
same,Potency,[6],inactive
same,Potency,[18],inactive
same,Potency,[19],11.8 µM (active)
same,Potency,[9],inactive
same,Potency,[20],inactive
same,Potency,[13],inactive
COc1ccc(CCC(=O)Nc2nc3ccc(Cl)cc3s2)cc1OC,Potency,[1],inactive
same,Potency,[3],inactive
same,Potency,[4],3.72 µM (active)
same,Potency,[5],inactive
same,Potency,[19],13.2 µM (active)
same,Potency,[7],inactive
same,Potency,[9],inactive
same,Potency,[13],inactive
same,Potency,[15],16.6 µM (active)
same,Potency,[16],23.5 µM (active)
CC(NCCc1ccc(O)cc1)C(O)c1ccc(O)cc1 (stereo not given),Potency,[1],inactive
same,Potency,[3],inactive
same,Potency,[4],14.8 µM (active)
same,Potency,[5],inactive
same,Potency,[6],inactive
same,Potency,[18],inactive
same,Potency,[19],5.9 µM (active)
same,Potency,[10],inactive
same,Potency,[20],inactive
same,Potency,[12],0.132 µM (active)
same,Potency,[13],inactive
same,viability,[14],131%
same,Potency,[15],inactive
same,Potency,[16],inactive
CC1(C)[C@H]2CC[C@]3(C)[C@@H](C(=O)C=C4[C@@H]5C[C@@](C)(C(=O)O)CC[C@]5(C)CC[C@]43C)[C@@]2(C)CC[C@@H]1O,Potency,[1],inactive
same,Potency,[3],inactive
same,Potency,[4],3.72 µM (active)
same,Potency,[6],inactive
same,Potency,[19],inactive
same,Potency,[8],inactive
same,Potency,[9],18.7 µM (active)
same,Potency,[13],inactive
same,Potency,[14],11.8 µM (active)
same,Potency,[16],inactive
CCC(=O)NCC[C@@H]1CCc2ccc3c(c21)CCO3,Potency,[1],inactive
same,Potency,[3],6.62 µM (active)
same,Potency,[4],0.59 µM (active)
same,Potency,[18],inactive
same,Potency,[19],1.48 µM (active)
same,Potency,[7],inactive
same,viability,[14],137%
same,Potency,[16],inactive
Cc1csc(-c2nnc(Nc3ccc(Oc4ncccc4-c4ccnc(N)n4)cc3)c3ccccc23)c1,Potency,[1],20.9 µM (active)
same,Potency,[2],18.7 µM (active)
same,Potency,[18],5.26 µM (active)
same,Potency,[19],18.7 µM (active)
same,Potency,[8],20.9 µM (active)
same,Potency,[10],20.9 µM (active)
same,Potency,[13],18.7 µM (active)
same,Potency,[15],23.5 µM (active)
CCCC1OC2C[C@@H]3[C@H]4CCC5=CC(=O)C=C[C@]5(C)[C@H]4C(O)C[C@]3(C)[C@]2(C(=O)CO)O1 (stereo not given in full),Potency,[1],inactive
same,Potency,[3],inactive
same,Potency,[4],0.0066 µM (active)
same,Potency,[6],0.296 µM (active)
same,Potency,[18],inactive
same,Potency,[19],0.0743 µM (active)
same,Potency,[8],0.0066 µM (active)
same,Potency,[9],20.9 µM (active)
same,Potency,[10],0.0662 µM (active)
same,Potency,[12],0.0372 µM (active)
same,Potency,[15],16.6 µM (active)
same,Potency,[16],inactive
O=S(=O)(O)c1ccc2cc(N=Nc3cc(S(=O)(=O)O)c4cccnc4c3O)ccc2c1,Potency,[1],inactive
same,Potency,[3],20.9 µM (active)
same,Potency,[4],3.72 µM (active)
same,Potency,[6],7.43 µM (active)
same,Potency,[18],inactive
same,Potency,[19],13.2 µM (active)
same,Potency,[7],20.9 µM (active)
same,Potency,[9],18.7 µM (active)
same,Potency,[12],9.35 µM (active)
same,Potency,[14],18.7 µM (active)
same,Potency,[15],13.2 µM (active)

# From PubChem BioAssay (NCATS)
